# Test results published in the OligoGym collection.
# Biological target: KIF25
# Test: pooled miR-30 sensor sort-seq; sequence = guide strand
# Details: shRNA
# Also: reference of the scale not given here.
row,Sequence,sensor-assay potency score (higher = more potent)
1,TTGTAAACTTCCACTATGGAGA,-0.609
2,AGAATCACCAGTAACTTCGCAT,-0.565
3,ATTATTGTAAACTTCCACTATG,-0.786
4,TAACTTCGCATCGCCTCCGAGG,-1.63
5,TAACACAAACATTGTACCCATC,-0.837
6,ATAACACAAACATTGTACCCAT,0.237
7,TAGAGTCACCGTAATTATCAGG,-1.12
8,TTATTGTAAACTTCCACTATGG,-0.569
9,AACCTCTGTCCGTCCATCCTTG,-0.841
10,ACAAACATTGTACCCATCCAAG,-1.74

# Biological target: KIF26A
# Test: as above
# Details: shRNA
row,Sequence,sensor-assay potency score (higher = more potent)
1,TTGTCCTTGGTCTTGGAGGCGG,-1.26
2,ATCTCGTACACCTTGATCTCGA,-0.604
3,TTGAGCTCCACCAGCTTCGTGT,-0.457
4,TACACCTTGATCTCGAACGGCT,-0.449
5,TAGCTTGTCGAGAAGCAGGGCA,-0.503
6,TCATCGATCTCGTACACCTTGA,-0.779
7,TCGCTTGAGCTCCACCAGCTTC,-1.81
8,TTCTTGGGGGACTTGAGGCTGC,-0.669
9,TCGAAGGCAAACATCTTGGGAA,0.12
10,TGTGCTGCTTCTACCTTGCTGG,-0.279
11,TCAAACTCATCATTGATGCTGC,0.23
12,TACTGGTAGACGTGCAGCGTGA,-1.25

# Biological target: KIF2C
# Test: as above
# Details: shRNA
row,Sequence,sensor-assay potency score (higher = more potent)
1,TTGGAGTTGACGGATCTCCGTT,-0.171
2,TTCTCCAAGTTCACAGTCCTTA,-0.384
3,TTTGTCTGCTAGCCTGCTCTTC,-1.15
4,TTCTGTTTCCATTTGAATCAAC,-0.604
5,TTGCTGTATGATCTCCTTGAGC,-1.21
6,TTTCTTGGCCAATTCTTGCTTA,0.0812
7,TTGCTCTTCCATCTCCTCGCTG,-0.535
8,TATGTGTCTTGCCACTTCCTGT,-0.789
9,TTCAAAGATTGTCTGTACCAGT,-0.672
10,TGAACCTGTAGACAACTTCATT,-1.25
11,TAACACAGACACATATTCTGTG,0.393

# Biological target: KIR2DL5B
# Test: as above
# Details: shRNA
row,Sequence,sensor-assay potency score (higher = more potent)
1,TTGAAGAGTTTCCTGTGACAGA,-0.517
2,TTCTTTTTGTTGGAGCAGCAGC,-0.965
3,TTGATCATCAGAGTCCTCCCTG,0.731
4,TTTTGTTGTAGAGCTCAGGGAC,0.231
5,TATCTGTTGGAGGTGCCTTGGG,-0.788
6,TACATGGGAGCTAGCAACCCGG,-1.49
7,TACATGTCAAATGAGCTCCTGG,-0.149
